Measurements published in PubChem BioAssay (NCI).
About 83,000 compounds went through this panel and 20% of them were active in at least one assay; those are over-represented in the sample as a whole.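 48-hour exposure, single concentration, 96-well plates; percent growth endpoint where 0 means no net growth. Active: below 10.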 Calls of active or inactive are those of the source.

Experiments:
Assay in all cases: NCI-60 one-dose screen, 48 h (100 = growth as untreated, 0 = no growth, -100 = all killed)
Conditions in all cases: 10 µM unless noted
SK-MEL-2 melanoma = system: SK-MEL-2 melanoma
EKVX NSCLC = system: EKVX NSCLC
SN12C renal = system: SN12C renal
UO-31 renal = system: UO-31 renal
TK-10 renal = system: TK-10 renal
ACHN renal = system: ACHN renal
CAKI-1 renal = system: CAKI-1 renal
A498 renal = system: A498 renal
MOLT-4 leukemia = system: MOLT-4 leukemia
CCRF-CEM leukemia = system: CCRF-CEM leukemia

Measured: growth

Oc1c(CN2CCCC2)cc(COCc2ccc(Br)cc2)c2cccnc12
active: SK-MEL-2 melanoma -18% | UO-31 renal -13.9% | TK-10 renal 7.24% | ACHN renal 0.47% | CAKI-1 renal 1.4% | A498 renal -1.12% | MOLT-4 leukemia -8.18%
inactive: EKVX NSCLC 27.5% | SN12C renal 12%

Cc1ccc(-c2c(-c3ccccc3)c(=O)oc3ccc(C)cc23)cc1
inactive: SK-MEL-2 melanoma 134% | EKVX NSCLC 96.9% | SN12C renal 91.9% | UO-31 renal 79.9% | TK-10 renal 118% | ACHN renal 90.6% | CAKI-1 renal 81.1% | A498 renal 97.9% | MOLT-4 leukemia 76.3%

CCOC(=O)/C=C/c1cc2cc(-c3csc4ccccc34)ccc2[nH]1
inactive: SK-MEL-2 melanoma 101% | EKVX NSCLC 72.7% | SN12C renal 91.8% | UO-31 renal 36.2% | TK-10 renal 121% | ACHN renal 90.8% | CAKI-1 renal 69.4% | A498 renal 89.8% | MOLT-4 leukemia 12.2%

O=C1CC(N2C(=O)/C(=C/C(Cl)=C\c3ccc([N+](=O)[O-])cc3)SC2=S)C(=O)N1c1ccc(O)cc1 (stereo unspecified)
active: SK-MEL-2 melanoma -9.67% | EKVX NSCLC -2.89% | SN12C renal -8.4% | UO-31 renal -75.2% | TK-10 renal -1.39% | ACHN renal -71.4% | CAKI-1 renal 7.93% | A498 renal -26.8% | MOLT-4 leukemia 2.92%

CN(C)c1ccc(-c2cc(-c3ccc(Nc4nc(Nc5ccc(Cl)cc5)nc(Nc5ccc(Cl)cc5)n4)cc3)no2)cc1
active: MOLT-4 leukemia -24.7%
inactive: SK-MEL-2 melanoma 31.6% | EKVX NSCLC 41.3% | SN12C renal 53.8% | UO-31 renal 23.5% | TK-10 renal 48.4% | ACHN renal 46.5% | CAKI-1 renal 39.7% | A498 renal 67.5%

COc1ccc(-c2nc(SC(C)C)nc(NNC(N)=S)c2C#N)cc1
inactive: SK-MEL-2 melanoma 48.7% | EKVX NSCLC 65.7% | SN12C renal 55.1% | UO-31 renal 64.3% | TK-10 renal 72.9% | ACHN renal 72.1% | CAKI-1 renal 42.3% | A498 renal 50.2% | MOLT-4 leukemia 32.1%

CCOC(CN=Cc1cc(C)c2[nH]c3ccccc3c2c1C)OCC
inactive: SK-MEL-2 melanoma 91.4% | EKVX NSCLC 105% | SN12C renal 99.1% | UO-31 renal 94.3% | TK-10 renal 83.3% | ACHN renal 106% | CAKI-1 renal 105% | A498 renal 37.5% | MOLT-4 leukemia 81.2%

COc1ccccc1CNCCCN1C(=O)c2ccc3c4c(ccc(c24)C1=O)C(=O)N(CCCNCCCCN)C3=O
active: SK-MEL-2 melanoma -67.9% | EKVX NSCLC 8.85% | SN12C renal -39.3% | TK-10 renal -1.84% | ACHN renal 7.77% | A498 renal -52% | MOLT-4 leukemia 0.762%
inactive: UO-31 renal 11.2% | CAKI-1 renal 33.7%

CC1SC(c2ccc(OCc3ccccc3)cc2)N(NC(=O)C(O)(c2ccccc2)c2ccccc2)C1=O (stereo unspecified)
inactive: SK-MEL-2 melanoma 74.4% | EKVX NSCLC 47% | SN12C renal 85.6% | UO-31 renal 54.6% | TK-10 renal 58.6% | ACHN renal 55.3% | CAKI-1 renal 44.3% | A498 renal 55.8% | MOLT-4 leukemia 28.7%

Cc1ccc2nc(NC(=O)CSc3nc(-c4ccccc4)c(C#N)c(=O)n3Cc3ccccc3)sc2c1
inactive: SK-MEL-2 melanoma 85.7% | EKVX NSCLC 90.2% | SN12C renal 92% | UO-31 renal 67.4% | TK-10 renal 119% | ACHN renal 92.6% | CAKI-1 renal 69% | A498 renal 85.7% | MOLT-4 leukemia 93.8%

O=C(Cc1ccc(F)c(F)c1)Nc1cc(C2(C(F)(F)F)CC2)nn1Cc1ccccc1
active: SK-MEL-2 melanoma -32.9% | EKVX NSCLC 6.62% | SN12C renal 6.15% | UO-31 renal -3.87% | TK-10 renal 3.48% | ACHN renal -13.2% | CAKI-1 renal -18.4% | A498 renal -34% | MOLT-4 leukemia 8.42%

Cn1c2c(c3ccc(Cl)c(Cl)c31)C(C#N)C1(CCNCC1)NC2=O (stereo unspecified)
inactive: SK-MEL-2 melanoma 11.5% | EKVX NSCLC 46.2% | SN12C renal 44.2% | UO-31 renal 31.7% | TK-10 renal 38.3% | ACHN renal 26.8% | CAKI-1 renal 29.6% | A498 renal 44.9% | MOLT-4 leukemia 15.6%

CN(C)CC1=NC2SC=C(c3ccccc3)C2C(=O)N1CC#N (stereo unspecified)
inactive: SK-MEL-2 melanoma 104% | EKVX NSCLC 95.9% | SN12C renal 109% | UO-31 renal 13.2% | TK-10 renal 95.3% | ACHN renal 104% | CAKI-1 renal 97.5% | A498 renal 103% | MOLT-4 leukemia 82%

N#CC1=C(NC=O)Oc2c(ccc3ccccc23)C1c1ccccc1 (stereo unspecified)
inactive: SK-MEL-2 melanoma 29% | EKVX NSCLC 67.8% | SN12C renal 39.7% | UO-31 renal 41% | TK-10 renal 54.6% | ACHN renal 43.4% | CAKI-1 renal 26.5% | A498 renal 22.9% | MOLT-4 leukemia 39.5%

CNC(=O)NCC1OC(n2cnc3c(NC(=O)Nc4ccccc4)ncnc32)C(O[Si](C)(C)C(C)(C)C)C1CC(=O)N(C)OC (stereo unspecified)
active: SK-MEL-2 melanoma -4.44% | UO-31 renal -6.83% | TK-10 renal 7.05% | MOLT-4 leukemia -11.7%
inactive: EKVX NSCLC 21.4% | SN12C renal 16.8% | ACHN renal 11.4% | CAKI-1 renal 43% | A498 renal 45.6%

COc1ccc2[nH]c(O)c(/C=c3/cc4c(c(-c5cc(OC)c(OC)c(OC)c5)n3)=Nc3ccccc3-4)c2c1
inactive: SK-MEL-2 melanoma 83% | EKVX NSCLC 81.3% | SN12C renal 80.6% | UO-31 renal 51.5% | TK-10 renal 98% | ACHN renal 72% | CAKI-1 renal 71.6% | A498 renal 43.3% | MOLT-4 leukemia 23.5%

CN(C)CCNc1nc2ccccc2c2c1c1c(n2Cc2ccccc2)-c2ccccc2C1=O
active: SK-MEL-2 melanoma -74.6% | EKVX NSCLC -87.8% | SN12C renal -89.1% | UO-31 renal -77.8% | TK-10 renal -80% | ACHN renal -98.4% | CAKI-1 renal -80.1% | A498 renal -96.4% | MOLT-4 leukemia -84.3%

CN(Cc1cnc2nc(N)nc(N)c2n1)c1ccc(C(=O)N[C@@H](CCc2nn[nH]n2)c2nn[nH]n2)cc1
inactive: SK-MEL-2 melanoma 75.3% | EKVX NSCLC 85.7% | SN12C renal 36% | UO-31 renal 43.1% | TK-10 renal 56.4% | ACHN renal 33.6% | CAKI-1 renal 29.3% | A498 renal 97.2% | MOLT-4 leukemia 28.2%

COc1ccc(C(=O)COc2ccc(/C=C3\Oc4ccccc4C3=O)cc2)cc1
inactive: SK-MEL-2 melanoma 103% | EKVX NSCLC 99% | SN12C renal 97.2% | ACHN renal 101% | CAKI-1 renal 91% | A498 renal 106% | MOLT-4 leukemia 81.7%
active: UO-31 renal -44.4%

Nc1cc2c3c(cccc3c1)C(=O)N(CCN1CCCC1)C2=O
inactive: SK-MEL-2 melanoma 60.2% | EKVX NSCLC 73% | SN12C renal 31.9% | UO-31 renal 13.5% | CCRF-CEM leukemia 28.7%
active: ACHN renal 4.18% | CAKI-1 renal 7.81% | A498 renal 0.673%

Cc1ccc(N(C(=O)CCc2c[nH]c3ccccc23)[C@H](C(=O)Nc2ccc(Cl)cc2)c2cccc([N+](=O)[O-])c2)cc1
inactive: SK-MEL-2 melanoma 105% | EKVX NSCLC 93% | SN12C renal 87.2% | UO-31 renal 47.4% | ACHN renal 61% | CAKI-1 renal 80.5% | A498 renal 58.6% | MOLT-4 leukemia 70.8%

COc1cc2ncn3c(=O)c4c5c(sc4nc3c2cc1OC)CCCC5
inactive: SK-MEL-2 melanoma 91.4% | EKVX NSCLC 83.2% | SN12C renal 109% | UO-31 renal 95.7% | ACHN renal 103% | CAKI-1 renal 92.5% | A498 renal 112% | CCRF-CEM leukemia 137%

O=C1CCc2c(sc3[nH]c(=S)n(-c4ccc(OC(F)(F)F)cc4)c(=O)c23)C1
inactive: SK-MEL-2 melanoma 58.5% | EKVX NSCLC 56.7% | SN12C renal 31.4% | UO-31 renal 44.4% | ACHN renal 80.3% | CAKI-1 renal 83.6% | A498 renal 107% | MOLT-4 leukemia 47.3%

CCCCn1c(=O)c2c(nc(NCCc3ccc(O)c(O)c3)n2CCC)n(CCCC)c1=O
inactive: SK-MEL-2 melanoma 72.7% | EKVX NSCLC 79.5% | SN12C renal 86.6% | UO-31 renal 56.7% | ACHN renal 81% | CAKI-1 renal 100% | A498 renal 86.9% | CCRF-CEM leukemia 36.6%

C=CCn1c(C)nc2cc(Nc3nc(N4CCCC4)nc4ccccc34)ccc21
inactive: SK-MEL-2 melanoma 109% | EKVX NSCLC 97.7% | SN12C renal 90.3% | UO-31 renal 68.1% | ACHN renal 103% | CAKI-1 renal 84.9% | A498 renal 71.4% | MOLT-4 leukemia 49.9%

COc1ccc(NC(=O)CSc2nc(C)c(C(C)=O)n2-c2ccc(Cl)cc2)cc1
inactive: SK-MEL-2 melanoma 102% | EKVX NSCLC 95.5% | SN12C renal 92.5% | UO-31 renal 102% | ACHN renal 99% | CAKI-1 renal 97.8% | A498 renal 75.6% | CCRF-CEM leukemia 108% | MOLT-4 leukemia 91%

CCN(CC)c1ccc2nc3c4ccccc4c(=NC(=O)c4ccccc4-c4c5ccc(N(CC)CC)cc5[o+]c5cc(N(CC)CC)ccc45)cc-3oc2c1
active: MOLT-4 leukemia -23.9%
inactive: SK-MEL-2 melanoma 41.7% | EKVX NSCLC 54.6% | SN12C renal 64% | UO-31 renal 32.6% | ACHN renal 73.6% | CAKI-1 renal 55.2% | A498 renal 86.9% | CCRF-CEM leukemia 24.4%

O=C(NCCNc1cc(-c2cn(-c3ccccc3)nc2-c2cccc(O)c2)ccn1)Nc1ccccc1
inactive: SK-MEL-2 melanoma 86.4% | EKVX NSCLC 71.4% | SN12C renal 77.4% | TK-10 renal 124% | ACHN renal 88.5% | CAKI-1 renal 80.1% | A498 renal 80.8%

COC(=O)[C@]12CC[C@@H](C)[C@H](C)[C@@H]1C1=CC[C@@H]3[C@@]4(C)C(C=O)=C[C@@](C)(COC(=O)c5ccco5)[C@@H]4C(=O)C[C@@]3(C)[C@]1(C)CC2
inactive: EKVX NSCLC 38.3% | SN12C renal 42% | UO-31 renal 29.7% | ACHN renal 13.4% | CAKI-1 renal 38.8% | A498 renal 65.5%
active: SK-MEL-2 melanoma -31.8% | CCRF-CEM leukemia 5.47%
